Assay results from PubChem BioAssay (NCI).
The panel holds about 83,000 compounds, 20% with a hit somewhere; the sample as a whole holds those more often.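 Negative percent growth values reflect cell death: -40 means 40% of the cells present at the start died, and -100 means all died.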 Unmarked numbers belong to inactive results. Active and inactive are the calls of the source. Rule for the calls: active = growth percent below 10; inactive = the rest.

How the values were obtained:
Assay in all cases: NCI-60 one-dose screen, 48 h (100 = growth as untreated, 0 = no growth, -100 = all killed)
Conditions in all cases: 10 µM unless noted
SK-MEL-2 melanoma = system: SK-MEL-2 melanoma
EKVX NSCLC = system: EKVX NSCLC
SN12C renal = system: SN12C renal
UO-31 renal = system: UO-31 renal
TK-10 renal = system: TK-10 renal
ACHN renal = system: ACHN renal
CAKI-1 renal = system: CAKI-1 renal
A498 renal = system: A498 renal
CCRF-CEM leukemia = system: CCRF-CEM leukemia
MOLT-4 leukemia = system: MOLT-4 leukemia
RPMI-8226 leukemia = system: RPMI-8226 leukemia
OVCAR-8 ovarian = system: OVCAR-8 ovarian
OVCAR-5 ovarian = system: OVCAR-5 ovarian
OVCAR-4 ovarian = system: OVCAR-4 ovarian
SK-OV-3 ovarian = system: SK-OV-3 ovarian
IGROV1 ovarian = system: IGROV1 ovarian
OVCAR-3 ovarian = system: OVCAR-3 ovarian
HS 578T breast = system: HS 578T breast
NCI/ADR-RES ovarian = system: NCI/ADR-RES ovarian
SR leukemia = system: SR leukemia

Structure (SMILES)	growth (SK-MEL-2 melanoma)	growth (EKVX NSCLC)	growth (SN12C renal)	growth (UO-31 renal)	growth (TK-10 renal)	growth (ACHN renal)	growth (CAKI-1 renal)	growth (A498 renal)	growth (CCRF-CEM leukemia)	growth (MOLT-4 leukemia)	growth (RPMI-8226 leukemia)	growth (OVCAR-8 ovarian)	growth (OVCAR-5 ovarian)	growth (OVCAR-4 ovarian)	growth (SK-OV-3 ovarian)	growth (IGROV1 ovarian)	growth (OVCAR-3 ovarian)	growth (HS 578T breast)	growth (NCI/ADR-RES ovarian)	growth (SR leukemia)
COc1ccc(C2C(C#N)=C(N)Oc3c2sc2c(Br)cccc32)cc1 (stereo unspecified)	10.9%	46.2%	37.3%	35.9%	50.2%	54%	35.9%	27%	12.5%	12.1%	12.5%	35.1%	50.5%	64.4%	35.2%	42.7%	10.6%	41.8%	6.27% (active)	
CNC(=O)c1c(NC(=O)c2ccc(C(C)(C)C)cc2)sc2c(CN(C)C)c(O)ccc12	-53% (active)	63.3%	4.62% (active)	-78.5% (active)	87.5%	-22.3% (active)	-13.1% (active)	53.1%	-7.61% (active)	-35.5% (active)	-28.1% (active)	23.7%	-30.9% (active)		34.1%	20.3%	32.7%	54.7%	11.4%	
COc1cc2c(c(OC)c1OC)C(=O)CC(c1cccc(NC(=O)c3ccccc3Br)c1)O2 (stereo unspecified)	75.8%	102%	91.5%	77.3%	97.1%	93%	109%	75.9%	73.1%	69.6%	58.2%	80.1%	117%	90%	108%	102%	96.4%	79.5%	91.3%	
COc1ccc2nc3cc(Cl)ccc3c(NCCN)c2c1	98.5%	-47.5% (active)	-60.4% (active)	-19.4% (active)	-76.2% (active)	-91.7% (active)	-96.5% (active)	55.5%	-13.3% (active)	-40.9% (active)		-33.5% (active)	-61.6% (active)		69.3%	-27% (active)	-84.8% (active)	91.7%	19%	-45.4% (active)
CCOC(=O)Nc1nc2ccc(SCC(C)C)cc2s1	33.1%	48.7%	44.4%	37.6%	33%	45.6%	96.6%	21.5%	21.5%	31.8%	32.3%	49.1%	50.2%	95.3%	28.6%	51.1%	-16.4% (active)	30.3%	14.1%	
COc1ccc(Nc2ncc(C(N)=O)c(NCCCNC(=O)C3CCC3)n2)cc1	51.8%	96.2%	30.9%	2.37% (active)	34.4%	44.9%	34.7%	105%	43.7%	38.7%		62.6%	109%		36.6%	66.8%	88.8%	71.5%	100%	65.1%
Cc1[nH]c(C(=O)Nc2ccc(C(N)=O)cc2NC(C)C)c(Cl)c1Cl	101%	87%	105%	66%	120%	96.5%	94.1%	69.7%	94.2%	86%	87.8%	92.4%	104%	92.4%	113%		96.3%	82.6%	88.2%	
COc1cc2ncnc(Nc3ccc(F)c(Cl)c3)c2cc1OCC(=O)N1CCN(c2ccc(F)cc2)CC1	97.5%	78.3%	88.2%	44.5%	38.2%	45.9%	44.8%	72.5%	113%	85.8%	98.8%	107%	60.6%	82%	88.1%	46.9%	83.4%	89.3%	82.7%	
CN1CCN(C(=O)c2cc(-c3ccc4ncnc(N5CCc6cc(F)c(Cl)cc65)c4c3)cnc2N)CC1	-48% (active)	-10.2% (active)	9.07% (active)	3.95% (active)	-14.2% (active)	5.3% (active)	-33.3% (active)	-69.2% (active)	7.93% (active)	1.54% (active)		10.3%	9.22% (active)	-12.7% (active)	10.9%		-42.8% (active)	-17.2% (active)	8.74% (active)	14.7%
CCc1cccc(Sc2cc(C(=O)N3Cc4ccc(OCCN(C)C)cc4C3)ccc2O)c1	88.2%	39.2%	63.9%	56.5%	63.2%	58.2%	83.5%	42.2%	29.2%	25%	29.3%	24.1%	110%	53.2%	37.7%	59.8%	67.3%	95.4%	50.4%	
N=c1sc(Cc2cc(Cl)ccc2Cl)cn1CC(=O)c1ccccc1	61.6%	54.4%	63%	43.9%	61.3%	37.3%	21.1%	49%	60%	49.8%	70.4%	62.6%	47.8%	56.5%	67.9%	35.6%	45.4%	59.2%	36%	
O=P(O)(O)OCC1OC(n2cnc3c(NCc4ccccc4)ncnc32)C(O)C1O (stereo unspecified)	85.2%	24.7%	19.7%	41.2%	10.9%	8.81% (active)	11%	-11.5% (active)	2.68% (active)	21.7%	29.5%	11.5%	57.7%	25.5%	9.33% (active)	1.31% (active)	-66.7% (active)	28.2%	29.7%	
Cn1cc(C(=O)c2nc(-c3c[nH]c4ccc(Br)cc34)no2)c2cc(Br)ccc21	109%	60.5%	80.1%		99.9%	80.9%	67.4%	106%	45.6%	85%	86.6%	48.6%	82.7%	-0.341% (active)	87.7%		92.7%	80.3%	56.1%	6.41% (active)
O[C@@H](c1cc(C(F)(F)F)nc2c(C(F)(F)F)cccc12)[C@H]1CCCCN1	77%	69.7%	63.8%		66%	37.8%	76.5%	60%	73%	31.8%	68.9%	76.7%	77.7%	62.6%	82.7%	51.7%	63.1%	58.2%	61.9%	8.64% (active)
COc1cc(C#Cc2ccc(=O)oc2C#Cc2ccccc2)cc(OC)c1OC	104%	115%	16%		134%	89.3%	96.3%	119%	3.76% (active)	33.4%	49.2%	89.4%	75.8%	96.9%	101%	67.4%	29.9%	84.8%	89.7%	
C=C1C(=O)O[C@H]2[C@H]1CC/C(COC(=O)c1cc3cc(F)ccc3[nH]1)=C\CC[C@@]1(C)O[C@@H]21	-69% (active)	-78.1% (active)	-42% (active)		-94.9% (active)	-88.5% (active)	-90.8% (active)	-40.2% (active)	-31.9% (active)	-16.2% (active)	-33.3% (active)	-42% (active)	-74.2% (active)	-68.2% (active)	26.7%	-72.1% (active)	-85.5% (active)	-14.2% (active)	-20.2% (active)	
